Laboratory results published in PubChem BioAssay (NCATS).
Inconclusive results are not listed. Activity calls are given as the source filed them. Unless noted, calls come from the whole dose curve; as a rule, active = well fitted curve in the direction sought with a large enough effect; inconclusive = small, poorly fitted or top-dose-only effect, or another doubt; inactive = no such curve, though single readings can be large; an effect the other way counts as inactive or inconclusive.

What was measured:
[1] = target: Lysosomal acid glucosylceramidase (Homo sapiens) (UniProt P04062); experiment: Glucocerebrosidase-p2 (AID 348; in the data active = potency below about 10 µM; note: potency is the fitted concentration of half-maximal effect); settings: purified GBA, blue fluorogenic substrate, 40 min
Chain of Lysosomal acid glucosylceramidase (Homo sapiens) (P04062 whole entry, looked up): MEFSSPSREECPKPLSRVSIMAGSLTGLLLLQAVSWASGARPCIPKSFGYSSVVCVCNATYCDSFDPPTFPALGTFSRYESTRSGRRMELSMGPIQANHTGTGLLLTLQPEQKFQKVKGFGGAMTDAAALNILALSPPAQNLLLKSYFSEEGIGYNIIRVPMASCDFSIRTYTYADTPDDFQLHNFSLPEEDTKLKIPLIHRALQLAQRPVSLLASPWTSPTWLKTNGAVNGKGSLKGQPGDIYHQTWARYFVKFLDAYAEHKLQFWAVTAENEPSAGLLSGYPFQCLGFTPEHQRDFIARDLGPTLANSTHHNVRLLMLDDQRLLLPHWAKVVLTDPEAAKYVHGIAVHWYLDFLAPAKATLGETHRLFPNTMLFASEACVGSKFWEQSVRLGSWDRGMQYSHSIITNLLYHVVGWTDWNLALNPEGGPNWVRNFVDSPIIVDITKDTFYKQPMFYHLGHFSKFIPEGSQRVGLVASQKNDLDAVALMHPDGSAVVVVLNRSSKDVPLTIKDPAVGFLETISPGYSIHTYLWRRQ
Outline: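 Compounds titrated from 0.6 nM upwards against 0.2 nM enzyme in pH 5.9 citric acid/KH2PO4, taurocholate, tween-20; blue fluorogenic substrate 80 uM, 40 min room temperature, stopped and read Ex 365/Em 440 for AC50.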

[2] = AP1 Signaling Pathway (AID 357; active = well fitted curve in either direction with a large enough effect, not every such curve was filed as active;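 note: ME-180 reporter cells stimulated with EGF at its EC50 level; % is set by controls: 0 for no effect and ±100 for the full control effect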); settings: ME-180 AP-1-bla reporter, EGF-induced, beta-lactamase ratio, 5 h; at 7.69 µM (top of the series) unless noted
Outline: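 Titration-series screen for positive or negative modulators of EC50 EGF-induced signaling in ME-180 cells carrying an AP-1-driven beta-lactamase reporter. After 5 hours at 37 degrees Celsius, CCF4 460nm/530nm emission ratio gave %Activity; AC50 values derived.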

[3] = NFAT Signaling Pathway (AID 444; active = well fitted curve in either direction with a large enough effect, not every such curve was filed as active;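 note: carbachol stimulus at about its EC50 of 1 µM final; % is set by controls: 0 for no effect and ±100 for the full control effect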); settings: Jurkat NFAT-bla M1, carbachol, beta-lactamase ratio, 5 h; at 7.69 µM (top of the series) unless noted
Outline: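 Jurkat cells carrying an NFAT-driven β-lactamase reporter and co-transfected muscarinic M1 receptor were treated with compound plus carbachol (1 uM final, an EC50 level) for 5 h at 37 °C. CCF4 loading followed for 1 h at RT; 460/530 nm ratio gave %activity.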

[4] = Stat Signaling Pathway (AID 446; active = well fitted curve in either direction with a large enough effect, not every such curve was filed as active;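 note: ME-180 cervical cancer cells given 40 pM IL-6 alongside compound; SIE-controlled beta-lactamase reporter measured as 460/530 nm FRET emission ratio; % is set by controls: 0 for no effect and ±100 for the full control effect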); settings: ME-180 SIE beta-lactamase reporter, IL-6 stimulated, 5 h; at 7.69 µM (top of the series) unless noted
Outline: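 IL-6/STAT signaling read in ME-180 cells via an SIE beta-lactamase reporter. Stimulus was 40 pM IL-6 (its AC50) for 5 hrs, so both activation and inhibition register.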

[5] = target: Glucocorticoid receptor (Homo sapiens) (UniProt P04150); experiment: GR-GFP Redistribution (AID 450;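 active = compounds whose dose series gives a full or clear partial fitted curve of increased nuclear translocation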; note: potency is the fitted concentration of half-maximal effect); settings: U2OS GR-GFP nuclear translocation, laser cytometry, 2 h
Chain of Glucocorticoid receptor (Homo sapiens) (P04150 whole entry, looked up, the tested form may be a part): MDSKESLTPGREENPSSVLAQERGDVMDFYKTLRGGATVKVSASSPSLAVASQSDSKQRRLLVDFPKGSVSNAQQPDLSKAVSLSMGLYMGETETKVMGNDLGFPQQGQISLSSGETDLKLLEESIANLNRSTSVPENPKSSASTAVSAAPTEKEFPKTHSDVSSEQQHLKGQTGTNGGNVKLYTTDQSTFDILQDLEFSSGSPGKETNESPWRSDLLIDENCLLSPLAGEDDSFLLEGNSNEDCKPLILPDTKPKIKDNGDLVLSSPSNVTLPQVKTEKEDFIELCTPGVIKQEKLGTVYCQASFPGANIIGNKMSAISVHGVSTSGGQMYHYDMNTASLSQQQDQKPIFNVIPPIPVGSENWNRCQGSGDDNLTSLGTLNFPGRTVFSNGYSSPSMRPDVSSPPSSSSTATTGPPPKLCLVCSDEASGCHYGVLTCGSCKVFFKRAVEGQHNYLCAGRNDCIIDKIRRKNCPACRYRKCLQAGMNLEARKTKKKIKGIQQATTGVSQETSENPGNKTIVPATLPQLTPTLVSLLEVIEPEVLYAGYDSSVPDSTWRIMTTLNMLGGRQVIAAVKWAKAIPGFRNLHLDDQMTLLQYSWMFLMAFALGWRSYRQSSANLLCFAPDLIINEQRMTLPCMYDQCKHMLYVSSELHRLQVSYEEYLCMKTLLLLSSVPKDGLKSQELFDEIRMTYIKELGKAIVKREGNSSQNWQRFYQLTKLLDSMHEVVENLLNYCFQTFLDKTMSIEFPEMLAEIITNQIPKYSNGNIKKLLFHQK

[6] = target: Glucocorticoid receptor (Homo sapiens) (UniProt P04150); experiment: GR-EFC Redistribution (AID 451; calls by dose curve; note: potency is the fitted concentration of half-maximal effect); settings: CHO-K1 GR-EFC translocation, beta-gal luminescence, 2 h
Outline: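 CHO-K1 cells stably expressing nuclear-localized β-gal enzyme acceptor and GR fused C-terminally to the enzyme donor fragment; ligand-driven nuclear translocation restores β-gal by complementation. Compounds titrated up to 46 uM final, 2 h at 37 °C; luminescence read.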

[7] = target: Mitogen-activated protein kinase 10 (Mus musculus) (UniProt Q61831); experiment: JNK3 AlphaScreen Assay (AID 530; active = well fitted curve in either direction with a large enough effect, not every such curve was filed as active;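 note: kinase came from lysate of stimulated human HepG2 cells; signal reports phosphorylation of biotinylated GST-cJun 1-79 at Ser73 with 10 µM ATP; % is set by controls: 0 for no effect and ±100 for the full control effect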); settings: JNK3 lysate, c-Jun phosphorylation; series mostly up to 57.1 µM
Outline: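 JNK3 came from HepG2 lysates pre-activated with IL-1beta and TNF-alpha and phosphorylated biotinylated GST-cJun (1-79) at 10 uM ATP, pH 7.6, room temperature. Compounds were titrated. AlphaScreen signal used anti-phospho-cJun (Ser73) antibody.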

[8] = target: 3',5'-cyclic-AMP phosphodiesterase 4B (Homo sapiens) (UniProt Q07343); experiment: qHTS Assay for Inhibitors of PDE-IV (AID 607; active = well fitted activation curve with a large enough effect in the main read-out, with a control signal flat, not every such curve was filed as active; note: % of control where 0% means no effect); settings: HEK293 ACTOne CNG channel cells, membrane potential fluorescence; series mostly up to 22.9 µM
Chain of 3',5'-cyclic-AMP phosphodiesterase 4B (Homo sapiens) (Q07343 whole entry, looked up): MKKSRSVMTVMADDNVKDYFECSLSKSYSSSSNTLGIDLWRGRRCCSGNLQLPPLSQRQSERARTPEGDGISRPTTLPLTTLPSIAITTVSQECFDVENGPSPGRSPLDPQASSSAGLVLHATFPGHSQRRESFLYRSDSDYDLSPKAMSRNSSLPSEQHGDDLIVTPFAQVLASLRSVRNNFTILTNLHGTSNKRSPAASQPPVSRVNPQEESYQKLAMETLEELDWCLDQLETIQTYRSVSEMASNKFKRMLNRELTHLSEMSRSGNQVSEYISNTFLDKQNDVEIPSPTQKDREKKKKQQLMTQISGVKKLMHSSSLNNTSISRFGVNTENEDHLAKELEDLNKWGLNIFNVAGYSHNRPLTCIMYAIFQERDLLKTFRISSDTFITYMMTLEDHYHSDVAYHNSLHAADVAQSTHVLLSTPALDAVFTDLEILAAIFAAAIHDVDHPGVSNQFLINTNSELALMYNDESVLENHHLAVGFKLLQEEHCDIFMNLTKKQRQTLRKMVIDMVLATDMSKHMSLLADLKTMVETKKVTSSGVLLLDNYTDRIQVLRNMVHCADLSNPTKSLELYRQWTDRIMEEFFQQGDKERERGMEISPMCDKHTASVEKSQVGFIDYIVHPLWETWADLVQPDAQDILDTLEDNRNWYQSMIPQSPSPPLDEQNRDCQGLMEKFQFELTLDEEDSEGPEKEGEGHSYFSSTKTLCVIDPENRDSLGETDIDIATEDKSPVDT
Outline: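 Live HEK293 cells with a modified cyclic nucleotide-gated (CNG) channel report intracellular cAMP via membrane-potential dye fluorescence (ex 535/em 590 nm). Endogenous PDE-IV was targeted. Compounds were tested at up to 22.9 uM final; RO 20-1724 100 uM served as control.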

[9] = target: Cytochrome P450 3A4 (Homo sapiens) (UniProt P08684); experiment: qHTS Assay for Activators of Cytochrome P450 3A4 (AID 885); settings: recombinant CYP3A4, Luciferin-PPXE luminescence, 60 min; series mostly up to 57.1 µM; note: nearly all actives have a fitted effect of over 65% in size
Chain of Cytochrome P450 3A4 (Homo sapiens) (P08684 whole entry, looked up): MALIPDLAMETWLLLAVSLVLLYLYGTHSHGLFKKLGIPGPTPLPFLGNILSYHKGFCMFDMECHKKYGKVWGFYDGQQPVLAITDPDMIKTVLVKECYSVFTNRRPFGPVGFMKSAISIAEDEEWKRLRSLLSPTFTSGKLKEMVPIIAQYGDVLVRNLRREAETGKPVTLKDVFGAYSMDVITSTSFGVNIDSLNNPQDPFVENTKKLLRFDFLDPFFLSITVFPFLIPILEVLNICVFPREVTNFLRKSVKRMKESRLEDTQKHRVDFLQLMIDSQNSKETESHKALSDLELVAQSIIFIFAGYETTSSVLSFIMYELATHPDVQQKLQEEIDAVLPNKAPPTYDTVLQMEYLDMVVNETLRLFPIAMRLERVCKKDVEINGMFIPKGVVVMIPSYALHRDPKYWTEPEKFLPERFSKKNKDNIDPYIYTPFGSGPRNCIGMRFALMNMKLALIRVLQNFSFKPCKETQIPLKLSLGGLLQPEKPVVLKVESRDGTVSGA
Outline: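 Quantitative HTS format: compounds preincubated with 20nM human CYP3A4 and Luciferin-PPXE substrate at KM, reaction started by NADPH regeneration, stopped after 60 min, luciferase luminescence read 20 min later.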

[10] = qHTS Assay for Lipid Storage Modulators (AID 1519; calls by dose curve); settings: Drosophila S3 cells, BODIPY lipid droplet/cell ratio, laser cytometry, cells loaded with oleic acid; for activity change, negative = inhibition: at 57.5 µM (top of the series)
Outline: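 Cells seeded at 5,000 per well were treated with compounds over a concentration series and loaded with oleic acid (400 uM, as added). Lipid droplet fluorescence (488 nm excitation, 500-530 nm channel) was read by laser-scanning cytometry and normalized to 20 uM Triacsin C.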

[11] = target: Dual specificity protein kinase CLK4 (Homo sapiens) (UniProt Q9HAZ1); experiment: qHTS Assay for Inhibitors of CDC-like Kinase 4 (Kinase-Glo Assay) (AID 1770); settings: recombinant Clk4, Kinase-Glo ATP depletion luminescence; series mostly up to 66.7 µM; note: % is set by controls: 0 for no effect and ±100 for the full control effect; nearly all actives have a fitted effect of over 65% in size
Chain of Dual specificity protein kinase CLK4 (Homo sapiens) (Q9HAZ1 whole entry, looked up): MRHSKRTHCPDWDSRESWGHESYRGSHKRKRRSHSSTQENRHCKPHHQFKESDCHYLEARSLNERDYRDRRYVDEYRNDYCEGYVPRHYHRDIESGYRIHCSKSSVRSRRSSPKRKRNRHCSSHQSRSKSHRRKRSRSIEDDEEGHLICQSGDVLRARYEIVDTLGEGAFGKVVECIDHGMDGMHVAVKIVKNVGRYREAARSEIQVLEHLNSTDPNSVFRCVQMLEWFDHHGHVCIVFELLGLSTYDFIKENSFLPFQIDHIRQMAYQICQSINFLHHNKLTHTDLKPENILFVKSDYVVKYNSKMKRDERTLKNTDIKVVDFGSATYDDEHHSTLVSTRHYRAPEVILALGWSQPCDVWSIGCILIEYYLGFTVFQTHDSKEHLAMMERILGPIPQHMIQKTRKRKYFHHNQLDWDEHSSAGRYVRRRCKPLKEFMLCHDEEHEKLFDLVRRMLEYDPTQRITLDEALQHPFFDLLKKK
Outline: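 Luminescent ATP-depletion read-out (Kinase-Glo) after 4.5 h room-temperature reaction of Clk4 (25 nM final) with RS peptide (100 uM) and ATP (1 uM), pH 7.5 Tris buffer with MgCl2 and DTT.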

[12] = target: Dual specificity protein kinase CLK4 (Homo sapiens) (UniProt Q9HAZ1); experiment: qHTS Assay for Inhibitors of CDC-like Kinase 4 (ADP-Glo Assay) (AID 1771); settings: recombinant CLK4, ADP-Glo luminescence; series mostly up to 80 µM; note: % is set by controls: 0 for no effect and ±100 for the full control effect; nearly all actives have a fitted effect of over 70% in size
Outline: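 Kinase reaction: Clk4 at 25 nM, RS repeat peptide substrate at 100 uM, ATP at 1 uM, 1 hr, room temperature. Product ADP detected as luciferase signal via ADP-Glo.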

[13] = target: Dual specificity protein kinase CLK4 (Homo sapiens) (UniProt Q9HAZ1); experiment: qHTS Assay for Inhibitors of CDC-like Kinase 4 (ADP-FP Assay) (AID 1795); settings: Transcreener ADP fluorescence polarization; series mostly up to 50 µM;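 note: recombinant human CLK4 phosphorylating RS repeat peptide at 1 µM ATP; % is set by controls: 0 for no effect and ±100 for the full control effect; nearly all actives have a fitted effect of over 60% in size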
Outline: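 Kinase activity was measured as ADP production using Transcreener orange tracer (4 nM) and ADP antibody (1 ug/mL) fluorescence polarization, with ADP calculated from a calibration curve. The 1 h reaction contained 6.25 nM Clk4, 1 uM ATP and 100 uM RS peptide at pH 7.5 with Mg2+.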

[14] = target: Ubiquitin carboxyl-terminal hydrolase 1 (Homo sapiens) (UniProt O94782); experiment: Inhibitors of USP1/UAF1: Pilot qHTS (AID 504865); settings: purified USP1/UAF1, Ub-rhodamine cleavage fluorescence; series mostly up to 54.9 µM; note: nearly all actives have a fitted effect of over 35% in size; note: potency is the fitted concentration of half-maximal effect
Chain of Ubiquitin carboxyl-terminal hydrolase 1 (Homo sapiens) (O94782 whole entry, looked up): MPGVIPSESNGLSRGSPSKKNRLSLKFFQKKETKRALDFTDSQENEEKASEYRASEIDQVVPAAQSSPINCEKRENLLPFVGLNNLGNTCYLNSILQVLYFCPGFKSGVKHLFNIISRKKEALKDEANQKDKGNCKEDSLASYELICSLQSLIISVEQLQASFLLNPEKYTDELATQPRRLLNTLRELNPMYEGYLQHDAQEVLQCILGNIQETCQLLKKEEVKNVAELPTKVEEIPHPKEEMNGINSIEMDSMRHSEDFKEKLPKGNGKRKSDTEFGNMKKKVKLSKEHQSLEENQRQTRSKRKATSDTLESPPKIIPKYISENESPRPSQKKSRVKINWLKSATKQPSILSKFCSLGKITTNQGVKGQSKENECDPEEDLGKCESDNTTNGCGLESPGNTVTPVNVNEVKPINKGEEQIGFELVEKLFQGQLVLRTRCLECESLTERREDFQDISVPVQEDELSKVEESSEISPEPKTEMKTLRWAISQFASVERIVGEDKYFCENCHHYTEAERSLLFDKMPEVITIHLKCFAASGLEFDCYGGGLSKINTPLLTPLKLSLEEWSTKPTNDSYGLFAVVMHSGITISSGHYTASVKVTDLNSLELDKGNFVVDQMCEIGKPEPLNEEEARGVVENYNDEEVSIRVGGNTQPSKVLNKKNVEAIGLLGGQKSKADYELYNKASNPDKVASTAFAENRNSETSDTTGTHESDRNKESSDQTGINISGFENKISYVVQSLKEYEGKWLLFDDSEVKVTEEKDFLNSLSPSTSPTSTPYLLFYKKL
Outline: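 Deubiquitinase activity followed as kinetic rhodamine fluorescence release from 150 nM Ub-Rho. 1 nM USP1/UAF1 with compound, after 15 min room-temperature preincubation, in HEPES pH 7.8 buffer containing TCEP, EDTA, BSA and Tween-20.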

[15] = Primary qHTS for small molecule stabilizers of the endoplasmic reticulum resident proteome: Secreted ER Calcium Modulated Protein (SERCaMP) assay (AID 1508630); settings: SH-SY5Y GLuc-SERCaMP (Gaussia luciferase released on ER calcium loss) secretion, thapsigargin, luminescence; series mostly up to 38.4 µM; note: % is set by controls: 0 for no effect and ±100 for the full control effect
Outline: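 GLuc-SERCaMP-expressing SH-SY5Y cells, pretreated 16 h with compound, are challenged with thapsigargin to empty ER calcium stores; after 4 h, coelenterazine is added directly to the medium and luminescence is imaged.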

[16] = qHTS Assay for Identification of Small Molecule Agonists for Hypoxia Response Element Signaling Pathway (AID 914; active = well fitted activation curve with a large enough effect in the signal ratio, with a control signal flat, not every such curve was filed as active; the % refers to the signal ratio; note: % of control where 0% means no effect); settings: ME-180 (cervical carcinoma) HRE-bla reporter, beta-lactamase ratio, CoCl2, 17 h; activation: stronger effect = higher value
Outline: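 In Opti-MEM containing 0.5% dialyzed FBS and 10 mM HEPES, ME-180 HRE-bla cells received a compound titration and EC50 CoCl2. They were incubated 17 hours, then CCF4-loaded 2.5 hours at room temperature before ratio reading.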

[17] = measured here: cell count channel max response
[18] = measured here: lipid channel max response

SMILES | Potency [1] | activity change, negative = inhibition [2] | activity change, negative = inhibition [3] | activity, negative = inhibition [4] | Potency [5] | Potency [6] | outcome [7] | Potency [8] | Potency [9] | activity change, negative = inhibition [10] | max response [10, 17] | max response [10, 18] | Potency [11] | Potency [12] | Potency [13] | Potency [14] | Potency [15] | activation [16]
COc1ncc2nc(C)c(=O)n(C3CC3)c2n1 | > 11.4 µM (inactive) | -5.11% (inactive) | -4.48% (inactive) | -11.2% (inactive) | > 9.22 µM (inactive) | > 46 µM (inactive) | inactive | inactive | inactive | 4.19% (inactive) | 28.7% | 29.7% | inactive | inactive | inactive | inactive | inactive | –
Cc1cnc(CNc2ccnc(-c3ccccc3CN(C)C)n2)cn1 | > 11.4 µM (inactive) | 10.8% (inactive) | -5.1% (inactive) | 12.3% (inactive) | > 46 µM (inactive) | > 46 µM (inactive) | inactive | inactive | – | 5.8% (inactive) | 23.9% | 27.5% | inactive | inactive | inactive | inactive | inactive | –
Cc1noc(C)c1-c1cc(N2CCNCC2)ncn1 | > 11.4 µM (inactive) | -3.92% (inactive) | 7.79% (inactive) | 5.3% (inactive) | > 46 µM (inactive) | > 46 µM (inactive) | inactive | inactive | – | 5.16% (inactive) | 1.52% | 8.99% | inactive | inactive | inactive | inactive | inactive | –
COc1cccc(Cn2c(=O)c(-c3ccc(F)cc3)nc3cnc(N(C)C)nc32)c1 | > 11.4 µM (inactive) | 12% (inactive) | 9.76% (inactive) | -3.48% (inactive) | > 9.22 µM (inactive) | > 46 µM (inactive) | inactive | inactive | – | 7.91% (inactive) | 20.9% | 28.6% | inactive | inactive | inactive | inactive | inactive | –
O=c1c(-c2ccc(F)cc2)nc2cnc(Oc3ccccc3)nc2n1Cc1cccs1 | > 11.4 µM (inactive) | -11.6% (inactive) | 2.8% (inactive) | 1.3% (inactive) | > 9.22 µM (inactive) | > 46 µM (inactive) | inactive | inactive | – | -20.3% (inactive) | -6.12% | -29.7% | inactive | inactive | inactive | 3.16 µM (active) | inactive | –
COc1ncc2nc(-c3ccc(F)cc3)c(=O)n(-c3ccccc3)c2n1 | > 11.4 µM (inactive) | -5.39% (inactive) | -7.66% (inactive) | -2.33% (inactive) | > 9.22 µM (inactive) | > 46 µM (inactive) | inactive | inactive | – | 2.16% (inactive) | -0.95% | -1.99% | inactive | inactive | inactive | inactive | inactive | –
COCCn1c(=O)c(-c2ccc(F)cc2)nc2cnc(OC)nc21 | > 11.4 µM (inactive) | -3.31% (inactive) | 15.2% (inactive) | -15% (inactive) | > 9.22 µM (inactive) | > 46 µM (inactive) | inactive | inactive | – | 4.45% (inactive) | 6.98% | 9.8% | inactive | inactive | inactive | inactive | inactive | –
COCCn1c(=O)c(-c2cccc(C#N)c2)nc2cnc(OC)nc21 | > 11.4 µM (inactive) | -22.4% (inactive) | 4.96% (inactive) | -9.77% (inactive) | > 9.22 µM (inactive) | > 46 µM (inactive) | inactive | inactive | – | 4.12% (inactive) | 19.6% | 22% | inactive | inactive | inactive | inactive | inactive | -7.08% (inactive)
COCCNc1ncncc1-c1ccccc1OC | > 11.4 µM (inactive) | 0.174% (inactive) | 6.41% (inactive) | 16.6% (inactive) | > 46 µM (inactive) | > 46 µM (inactive) | inactive | inactive | – | 4.36% (inactive) | 20.6% | 16.6% | inactive | inactive | inactive | inactive | inactive | –
CN1CCN(c2cc(-c3ccoc3)ncn2)CC1 | > 11.4 µM (inactive) | -1.21% (inactive) | -3.33% (inactive) | 8.56% (inactive) | > 46 µM (inactive) | > 46 µM (inactive) | inactive | inactive | – | 6.62% (inactive) | 23% | 27.8% | inactive | inactive | inactive | inactive | inactive | –
O=c1c(-c2cc(F)cc(F)c2)nc2cnc(N3CCOCC3)nc2n1Cc1cccs1 | > 11.4 µM (inactive) | 6.66% (inactive) | 22.7% (inactive) | 6.69% (inactive) | > 9.22 µM (inactive) | > 46 µM (inactive) | inactive | inactive | – | 3.39% (inactive) | 18.1% | 23.4% | inactive | inactive | inactive | inactive | inactive | –
